Experimental data as given in ChEMBL document CHEMBL3433997, “St. Jude Leishmania screening dataset” (2016).

Legend:
Type in all cases: functional
[1] = target: Solute carrier family 2, facilitated glucose transporter member 1 (Homo sapiens) (UniProt P11166); assay: ST_JUDE_LEISH: Cytotoxicity at 2uM final concentration against transgenic Leishmania Mexicana promastigotes LmGLUT1 that are glucose transport deficient and complemented with the human glucose transporter GLUT1. Activity is measured by DNA content using SYBR green in vitro
[2] = target: Hexose transporter 1 (Plasmodium falciparum) (UniProt O97467); assay: ST_JUDE_LEISH: Cytotoxicity at 2uM final concentration against transgenic Leishmania Mexicana promastigotes LmPfHT that are glucose transport deficient and complemented with the Plasmodium falciparum hexose transporter. Activity is measured by DNA content using SYBR green in vitro
[3] = target: Glucose transporter (Leishmania mexicana) (UniProt O61059); assay: ST_JUDE_LEISH: Cytotoxicity at 2uM final concentration against transgenic Leishmania Mexicana promastigotes LmGT2 that are glucose transport deficient and complemented with the L. Mexicana glucose transporter 2. Activity is measured by DNA content using SYBR green in vitro

Sequence of Solute carrier family 2, facilitated glucose transporter member 1 (Homo sapiens) (P11166 whole entry): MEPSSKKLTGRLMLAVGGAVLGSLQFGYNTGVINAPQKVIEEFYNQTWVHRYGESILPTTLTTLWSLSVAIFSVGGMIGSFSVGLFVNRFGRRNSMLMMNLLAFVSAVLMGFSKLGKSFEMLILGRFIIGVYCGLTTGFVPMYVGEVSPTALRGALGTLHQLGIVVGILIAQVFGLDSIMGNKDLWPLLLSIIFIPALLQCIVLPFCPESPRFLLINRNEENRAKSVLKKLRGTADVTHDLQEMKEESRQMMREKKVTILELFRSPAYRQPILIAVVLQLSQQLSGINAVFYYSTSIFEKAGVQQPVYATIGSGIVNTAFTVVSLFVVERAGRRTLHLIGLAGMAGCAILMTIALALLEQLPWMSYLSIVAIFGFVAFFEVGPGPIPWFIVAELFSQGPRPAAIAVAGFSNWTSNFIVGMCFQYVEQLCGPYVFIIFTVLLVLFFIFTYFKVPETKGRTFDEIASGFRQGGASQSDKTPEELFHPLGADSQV

Q: `O=C(/C=C/c1ccc(Cl)c(Cl)c1)NCCCCCN1CCN(C(=O)Nc2ccc(OC(F)F)cc2)CC1` was tested. Which inhibition [1] did it give?
A: 2.15%

Q: What about the inhibition [2] of the same compound?
A: 1.76%

Q: What about the inhibition [3] of the same compound?
A: -2.1%

Q: Which results are given for `Cc1cc(Nc2ccc(Cl)cc2)n2nc(C(F)(F)F)nc2n1`?
A: inhibition [1]: 0.02%; inhibition [2]: 0.17%; inhibition [3]: 0.13%

Q: Which results are given for `O=c1nc(NCCCCCN2CCC(c3c[nH]c4ccccc34)CC2)[nH]cc1Cc1ccc(Cl)c(Cl)c1`?
A: inhibition [1]: 2.65%; inhibition [2]: 2.12%; inhibition [3]: 2.08%

Q: Which results are given for `N#Cc1ccc(C(=O)Nc2cc(-c3cccc(O)c3)cc3[nH]ncc23)cc1`?
A: inhibition [1]: 2.57%; inhibition [2]: 2.33%; inhibition [3]: 0.89%

Q: `Fc1ccc2[nH]c(-c3ccc(-c4cccc(CN5CCN(c6ccncc6)CC5)c4)cc3)nc2c1` was tested. Which inhibition [1] did it give?
A: 2.37%

Q: And the inhibition [2]?
A: 1.42%

Q: And the inhibition [3]?
A: 4.07%

Q: Which results are given for `CCOC(=O)c1ccc(OCCOc2ccccc2)cc1`?
A: inhibition [1]: -0.36%; inhibition [2]: 1.04%; inhibition [3]: 0.6%

Q: For `Cc1cc(NC(c2ccc(Cl)cc2)c2ccc3cccnc3c2O)no1` (stereo not given), which inhibition [1] is on record?
A: 16.6%

Q: And the inhibition [2]?
A: 22.8%

Q: And the inhibition [3]?
A: 6.2%

Q: Which inhibition [1] does the source give for `COc1ccc(NC(=O)/C=C/c2ccccc2Cl)cc1OCCN1CCC(O)(c2ccc(Cl)c(C(F)(F)F)c2)CC1` here?
A: 11.2%

Q: And the inhibition [2]?
A: 8.47%

Q: And the inhibition [3]?
A: 7.73%

Q: What does the source list for `Cc1ccc(NC(=O)c2ccc(Cl)c(Cl)c2)cc1-c1ccc(C(=O)Nc2ccncc2)cc1`?
A: inhibition [1]: -0.14%; inhibition [2]: 0.86%; inhibition [3]: -1.3%

Q: Which inhibition [1] does the source give for `CC(O)C1CCCCN1C(=O)c1ccc(-c2cccc(-c3nc4cc(F)ccc4[nH]3)c2)cc1` (stereo not given) here?
A: 3.01%

Q: What about the inhibition [2] of the same compound?
A: 2.87%

Q: And the inhibition [3]?
A: 3.89%

Q: With `Cc1cnc(NCC2CCCCC2)nc1N[C@@H](CC(C)C)C(=O)Nc1ccccc1` as the compound, how does the inhibition [1] read?
A: 2.17%

Q: What about the inhibition [2] of the same compound?
A: 1.5%

Q: And the inhibition [3]?
A: 0.65%

Q: `c1ccc(Oc2ccc(Nc3ccnc4cc(-c5csc(CN6CCCCC6)n5)ccc34)cc2)nc1` was tested. Which inhibition [1] did it give?
A: 0.24%

Q: What about the inhibition [2] of the same compound?
A: 1.27%

Q: What about the inhibition [3] of the same compound?
A: 0.89%

Q: Which inhibition [1] does the source give for `C[C@@H]([C@@H](CCCCc1ccccc1)C(=O)N[C@H](C(=O)Nc1cccnc1)C(C)(C)C)N(O)C=O` here?
A: 0.14%

Q: What about the inhibition [2] of the same compound?
A: -1.56%

Q: What about the inhibition [3] of the same compound?
A: 2.12%

Q: For `COc1ccc2nccc(N3CCC(SCCNCc4ccc5c(n4)NC(=O)CS5)C3)c2n1` (stereo not given), which inhibition [1] is on record?
A: -1.38%

Q: And the inhibition [2]?
A: -0.72%

Q: And the inhibition [3]?
A: 0.51%

Q: `Cc1ccc(NC(=O)c2ccc3ncccc3c2)cc1OC1CCN(Cc2ccco2)C1` (stereo not given) was tested. Which inhibition [1] did it give?
A: 0.45%

Q: What about the inhibition [2] of the same compound?
A: 1.05%

Q: And the inhibition [3]?
A: 1.55%

Q: How did the inhibition [1] turn out when `CCCCOc1ccccc1C(=O)NCc1csc(-c2ccccc2)n1` was run?
A: -0.31%

Q: What about the inhibition [2] of the same compound?
A: 1.14%

Q: And the inhibition [3]?
A: 0.41%

Q: With `O=C(NC1CCN(c2ccnc3cc(Cl)ccc23)C1)c1ccccc1F` (stereo not given) as the compound, how does the inhibition [1] read?
A: 1.93%

Q: What about the inhibition [2] of the same compound?
A: 2.22%

Q: And the inhibition [3]?
A: 2.72%

Q: Which inhibition [1] does the source give for `CSc1cccc(Nc2nc3ccc(S(=O)(=O)NC(C)C(C)C)cc3n2[C@H](C)C(C)(C)C)c1` (stereo not given in full) here?
A: 6.73%

Q: And the inhibition [2]?
A: 6.18%

Q: What about the inhibition [3] of the same compound?
A: 6.54%

Q: Which results are given for `Cc1nnc2sc(-c3cccc(NC(=O)c4ccc(N5CCCCC5)c([N+](=O)[O-])c4)c3)nn12`?
A: inhibition [1]: 0.34%; inhibition [2]: -1.03%; inhibition [3]: -0.5%

Q: Which results are given for `CCCC[C@@H](C(=O)NCCc1ccc(Cl)cc1)N1C(=O)CCC1C(=O)Nc1ccc(Cl)c(Cl)c1` (stereo not given in full)?
A: inhibition [1]: -0.33%; inhibition [2]: 2.4%; inhibition [3]: 0.19%

Q: How did the inhibition [1] turn out when `NC1=NC(c2ccccc2)(c2ccccc2)C(=O)N1Cc1ccc(-c2ccncc2)cc1` was run?
A: 8.4%

Q: What about the inhibition [2] of the same compound?
A: 6.36%

Q: What about the inhibition [3] of the same compound?
A: 6.42%

Q: Which results are given for `Cc1ccc(CON2C(N)=NC(N)=NC2(C)C)c(Cl)c1.Cc1ccc(CON2C(N)=NC(N)=NC2(C)C)cc1Cl`?
A: inhibition [1]: 2.94%; inhibition [2]: 4.84%; inhibition [3]: 1%

Q: With `CCN(CCS(C)(=O)=O)Cc1ccc(-c2ccc3ncnc(Nc4ccc(OCc5cccc(F)c5)c(Cl)c4)c3c2)o1` as the compound, how does the inhibition [1] read?
A: 2.48%

Q: What about the inhibition [2] of the same compound?
A: 0.54%

Q: And the inhibition [3]?
A: -0.09%

Q: What does the source list for `N#Cc1ccc2c(c1)CCN(CCC1CCC(NC(=O)/C=C/c3c[nH]c4ccc(F)cc34)CC1)CC2` (stereo not given)?
A: inhibition [1]: 0.97%; inhibition [2]: 3.57%; inhibition [3]: 2.6%

Q: Which results are given for `Cc1cc(C)c(S(=O)(=O)N2CCCCC(c3cccc(C(F)(F)F)c3)=N2)c(C)c1`?
A: inhibition [1]: 1.84%; inhibition [2]: 1.41%; inhibition [3]: 1.47%

Q: Which inhibition [1] does the source give for `CCN(CC)CCN(Cc1ccc(-c2ccc(C(F)(F)F)cc2)cc1)C(=O)CN1C(CCc2cccc(F)c2F)=NS(=O)(=O)c2ccccc21` here?
A: -0.85%

Q: What about the inhibition [2] of the same compound?
A: -0.42%

Q: What about the inhibition [3] of the same compound?
A: -3.12%

Q: `CC(C)c1ccc(CN2CCCCC(NC(=O)c3cc(-c4ccccc4Cl)cs3)C2)cc1` (stereo not given) was tested. Which inhibition [1] did it give?
A: -0.41%

Q: What about the inhibition [2] of the same compound?
A: -1.98%

Q: What about the inhibition [3] of the same compound?
A: -4.09%

Q: What does the source list for `Cc1cc(C(=O)CN2C(=O)NC(C)(c3ccc4ccccc4c3)C2=O)c(C)n1Cc1ccco1` (stereo not given)?
A: inhibition [1]: -0.27%; inhibition [2]: -1.11%; inhibition [3]: -4.18%

Q: Which results are given for `Nc1c(Cl)cc(C(O)CNCCCCCOCCc2ccccc2)cc1C(F)(F)F` (stereo not given)?
A: inhibition [1]: 8.73%; inhibition [2]: 4.17%; inhibition [3]: -2.01%

Q: `Cn1c(Nc2cc(C(C)(C)C)on2)nc2cc(Nc3ccnc(Nc4cccc(CS(C)(=O)=O)c4)n3)ccc21` was tested. Which inhibition [1] did it give?
A: 0.14%

Q: What about the inhibition [2] of the same compound?
A: 2.81%

Q: What about the inhibition [3] of the same compound?
A: -0.39%

Q: Which results are given for `COc1cc(N(Cc2ccccc2C)S(=O)(=O)Cc2ccccc2[N+](=O)[O-])c(OC)cc1Cl`?
A: inhibition [1]: 3.26%; inhibition [2]: 2.73%; inhibition [3]: 3.39%

Q: Which results are given for `Cc1cc(NC2CCCC2)nc(Nc2ccccc2)n1`?
A: inhibition [1]: 16.4%; inhibition [2]: 9.56%; inhibition [3]: 6.13%

Q: What does the source list for `COc1cc2nc(N3CCC(c4ccccc4)CC3)nc(NCc3ccc(=O)[nH]c3)c2cc1OC`?
A: inhibition [1]: 1.44%; inhibition [2]: 1.5%; inhibition [3]: 1.6%

Q: For `Nc1nc(N)c2c(ccc3c2ccn3Cc2ccccc2)n1`, which inhibition [1] is on record?
A: 92.2%

Q: And the inhibition [2]?
A: 94%

Q: And the inhibition [3]?
A: 86.1%

Q: For `COc1ccc2c(c1)ncn2-c1cc(OCc2ccncc2Br)c(C(N)=O)s1`, which inhibition [1] is on record?
A: 1.09%

Q: And the inhibition [2]?
A: 1.34%

Q: What about the inhibition [3] of the same compound?
A: 2.35%

Q: With `CCOc1ccc2c(N/N=C/c3cccc([N+](=O)[O-])c3)cc(C)nc2c1` as the compound, how does the inhibition [1] read?
A: 5.98%

Q: And the inhibition [2]?
A: 4.85%

Q: And the inhibition [3]?
A: 4.14%

Q: Which results are given for `O=C(Nc1ccc(CN2CCOCC2)cc1)c1ccc(-c2ccc(Cl)cc2)o1`?
A: inhibition [1]: -0.08%; inhibition [2]: -0.82%; inhibition [3]: -4.75%

Q: What does the source list for `COc1ccccc1CCNc1nc(C)cc(NCCC(=O)NCCOc2ccccc2)n1`?
A: inhibition [1]: 5.24%; inhibition [2]: 7.33%; inhibition [3]: 2.01%

Q: For `N#Cc1ccc(N2CCN(Cc3ccc(-c4ccc(-c5nc6cc(C(F)(F)F)ccc6[nH]5)cc4)cc3)CC2)nc1`, which inhibition [1] is on record?
A: 2.63%

Q: And the inhibition [2]?
A: 4.69%

Q: What about the inhibition [3] of the same compound?
A: 1.55%

Q: With `Cc1cc(N2CCCN(CC3CCCCC3)CC2)nc(Nc2ccc(Br)cc2)n1` as the compound, how does the inhibition [1] read?
A: 1.81%

Q: What about the inhibition [2] of the same compound?
A: 6.86%

Q: What about the inhibition [3] of the same compound?
A: -2.12%

Q: Which results are given for `CCCCCN(C(=O)Nc1cc(C(F)(F)F)cc(C(F)(F)F)c1)C(C)c1nc2ccccc2c(=O)n1CC` (stereo not given)?
A: inhibition [1]: -0.28%; inhibition [2]: 1.02%; inhibition [3]: 6.73%

Q: `COc1cccc(OC2CCN(C(=O)c3cc(C(C)(C)C)nn3Cc3ccccc3)CC2)c1` was tested. Which inhibition [1] did it give?
A: 1.4%

Q: And the inhibition [2]?
A: 0.53%

Q: What about the inhibition [3] of the same compound?
A: 1.38%

Q: Which results are given for `CCCCNCc1ccc(-c2nc(CN(C(=O)Nc3cc([N+](=O)[O-])ccc3F)C3Cc4ccccc4C3)cs2)cc1`?
A: inhibition [1]: 6.86%; inhibition [2]: 8.03%; inhibition [3]: 4.78%

Q: What does the source list for `CN(CCO)Cc1ccc(-c2ccc(NS(=O)(=O)c3cccc4cccnc34)cc2)cc1`?
A: inhibition [1]: 75.1%; inhibition [2]: 81.8%; inhibition [3]: 80.8%

Q: Which inhibition [1] does the source give for `O=C(Nc1cccc(Oc2ccccc2)c1)N[C@H]1CCN(Cc2ccc(OCCCN3CCCCC3)cc2)C1` here?
A: 3.58%

Q: What about the inhibition [2] of the same compound?
A: 5.18%

Q: And the inhibition [3]?
A: 6.98%

Q: For `O=c1cc(NCCCNCc2sc(Br)nc2Br)[nH]c2ccccc12`, which inhibition [1] is on record?
A: 3.62%

Q: And the inhibition [2]?
A: 4.14%

Q: And the inhibition [3]?
A: 4.34%

Q: With `CCCCCCn1c(Sc2ccc(C#N)c([N+](=O)[O-])c2)nnc1-c1cccc(Cl)c1` as the compound, how does the inhibition [1] read?
A: 3.22%

Q: And the inhibition [2]?
A: 9.17%

Q: And the inhibition [3]?
A: 0.88%

Q: For `OC1=C2C(=Nc3ccccc3SC2c2ccccc2)c2ccccc21` (stereo not given), which inhibition [1] is on record?
A: 4.3%

Q: What about the inhibition [2] of the same compound?
A: 5.31%

Q: And the inhibition [3]?
A: 1.01%

Q: How did the inhibition [1] turn out when `CN1CCN(Cc2ccc(-c3ccc4c(Nc5ccc(Oc6ccccn6)cc5)ccnc4c3)o2)CC1` was run?
A: -0.46%

Q: And the inhibition [2]?
A: 0.11%

Q: What about the inhibition [3] of the same compound?
A: -1.97%

Q: Which results are given for `O=C(Nc1ccc(Cl)cc1)c1cccc(S(=O)(=O)NC2CCN(CC3CCCCC3)C2)c1` (stereo not given)?
A: inhibition [1]: 9.12%; inhibition [2]: 8.41%; inhibition [3]: 4.13%
